The supplement of paper PMC4709259
Counter-ions that a name gives are not always drawn. ± gives the standard deviation.

Experiments:
[1] = system: Jurkat; test: mean cell size (FSC-A) relative to DMSO control (fraction of control); higher = larger cells; details: 48 h
How it was run: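 Jurkat cells at 600 cells/µl were incubated for 1 h and then treated for 48h with the Enzo Screen-Well FDA Approved Drug Library v2.0 at 25µM, with DMSO at 0.9% (v/v) final. Compounds that reduced counts below 20% of controls were retested in 10-fold dilutions down to 25nM. Cell count and mean cell size, taken as forward scatter area, were measured by flow cytometry relative to solvent-only controls. Each plate carried 6-12 controls, and values are means of 3 biological replicates.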

[2] = system: Jurkat; test: cell count relative to DMSO control (fraction of control); higher = more cells (less growth inhibition); details: 48 h

Compound: COc1cc2ncnc(Nc3ccc(F)c(Cl)c3)c2cc1OCCCN1CCOCC1 [Gefitinib] (concentration: 2.5 µM)
- mean cell size [1]: 1.04 ± 0.045
- cell count [2]: 0.736 ± 0.11

Compound: O=P(O)(O)C(O)(Cn1ccnc1)P(=O)(O)O [Zoledronic Acid Monohydrate] (concentration: 25 µM)
- mean cell size [1]: 0.938 ± 0.031
- cell count [2]: 0.296 ± 0.11

Compound: CNCCCC1c2ccccc2C=Cc2ccccc21 [Protriptyline·HCl] (concentration: 25 µM)
- mean cell size [1]: 1.05 ± 0.019
- cell count [2]: 0.821 ± 0.056

Compound: CNCC[C@@H](Oc1ccccc1C)c1ccccc1 [Atomoxetine·HCl] (concentration: 25 µM)
- mean cell size [1]: 0.996 ± 0.05
- cell count [2]: 0.81 ± 0.12

Compound: Cc1cnc(NC(=O)C2=C(O)c3ccccc3S(=O)(=O)N2C)s1 [Meloxicam] (concentration: 25 µM)
- mean cell size [1]: 0.9071 ± 0.0086
- cell count [2]: 0.808 ± 0.066

Compound: CC(C)Nc1cccnc1N1CCN(C(=O)c2cc3cc(NS(C)(=O)=O)ccc3[nH]2)CC1 [Delavirdine Mesylate] (concentration: 25 µM)
- mean cell size [1]: 0.942 ± 0.036
- cell count [2]: 0.887 ± 0.099

Compound: NC(=O)Cc1cccc(C(=O)c2ccccc2)c1N [Nepafenac] (concentration: 25 µM)
- mean cell size [1]: 0.934 ± 0.019
- cell count [2]: 0.727 ± 0.025

Compound: COc1ccc2[nH]c([S+]([O-])Cc3ncc(C)c(OC)c3C)nc2c1 (stereo not drawn) [Omeprazole] (concentration: 25 µM)
- mean cell size [1]: 0.946 ± 0.035
- cell count [2]: 0.946 ± 0.083

Compound: CC(=O)N[C@H]1[C@H]([C@H](O)[C@H](O)CO)OC(C(=O)O)=C[C@@H]1NC(=N)N [Zanamivir] (concentration: 25 µM)
- mean cell size [1]: 0.993 ± 0.052
- cell count [2]: 0.647 ± 0.18

Compound: Cc1cc(C(=O)NNCc2ccccc2)no1 [Isocarboxazid] (concentration: 25 µM)
- mean cell size [1]: 0.965 ± 0.057
- cell count [2]: 0.735 ± 0.1

Compound: NS(=O)(=O)c1cc2c(cc1C(F)(F)F)NCNS2(=O)=O [Hydroflumethiazide] (concentration: 25 µM)
- mean cell size [1]: 0.944 ± 0.048
- cell count [2]: 0.681 ± 0.17

Compound: NS(=O)(=O)c1cc2c(cc1Cl)N=CNS2(=O)=O [Chlorothiazide] (concentration: 25 µM)
- mean cell size [1]: 0.926 ± 0.011
- cell count [2]: 1.16 ± 0.082

Compound: NC12CC3CC(CC(C3)C1)C2 [Amantadine·HCl] (concentration: 25 µM)
- mean cell size [1]: 1.01 ± 0.058
- cell count [2]: 0.749 ± 0.17

Compound: C[C@@H](O)[C@H]1C(=O)N2C(C(=O)O)=C(S[C@@H]3CN[C@H](C(=O)N(C)C)C3)[C@H](C)[C@H]12 [Meropenem] (concentration: 25 µM)
- mean cell size [1]: 0.944 ± 0.015
- cell count [2]: 0.939 ± 0.078

Compound: CCOC(=O)C1=C(COCCN)NC(C)=C(C(=O)OC)C1c1ccccc1Cl (stereo not drawn) [Amlodipine] (concentration: 25 µM)
- mean cell size [1]: 1.06 ± 0.053
- cell count [2]: 0.268 ± 0.055

Compound: CNCCC=C1c2ccccc2CCc2ccccc21 [Nortriptyline·HCl] (concentration: 25 µM)
- mean cell size [1]: 1.06 ± 0.025
- cell count [2]: 0.498 ± 0.056

Compound: O=NN(CCCl)C(=O)NC1CCCCC1 [Lomustine] (concentration: 25 µM)
- mean cell size [1]: 1.19 ± 0.07
- cell count [2]: 0.287 ± 0.11

Compound: CC1(C)O[C@@H]2C[C@H]3[C@@H]4C[C@H](F)C5=CC(=O)CC[C@]5(C)[C@H]4[C@@H](O)C[C@]3(C)[C@]2(C(=O)CO)O1 [Flurandrenolide] (concentration: 25 µM)
- mean cell size [1]: 0.916 ± 0.035
- cell count [2]: 0.638 ± 0.12

Compound: Cc1c(-c2ccccc2)oc2c(C(=O)OCCN3CCCCC3)cccc2c1=O [Flavoxate·HCl] (concentration: 25 µM)
- mean cell size [1]: 1.01 ± 0.057
- cell count [2]: 1.01 ± 0.062

Compound: CCC(=O)O[C@]1(C(=O)CCl)[C@@H](C)C[C@H]2[C@@H]3C[C@H](F)C4=CC(=O)C=C[C@]4(C)[C@@]3(F)[C@@H](O)C[C@@]21C [Halobetasol Propionate] (concentration: 25 µM)
- mean cell size [1]: 0.971 ± 0.034
- cell count [2]: 0.883 ± 0.12

Compound: NC(=O)c1cnccn1 [Pyrazinamide] (concentration: 25 µM)
- mean cell size [1]: 1 ± 0.031
- cell count [2]: 0.808 ± 0.066

Compound: CCCCN1CCCCC1C(=O)Nc1c(C)cccc1C (stereo not drawn) [Bupivacaine·HCl] (concentration: 25 µM)
- mean cell size [1]: 0.982 ± 0.02
- cell count [2]: 0.656 ± 0.097

Compound: C=C(c1ccc(C(=O)O)cc1)c1cc2c(cc1C)C(C)(C)CCC2(C)C [Bexarotene] (concentration: 2.5 µM)
- mean cell size [1]: 0.942 ± 0.017
- cell count [2]: 0.955 ± 0.09

Compound: NC[C@@H]1O[C@H](O[C@H]2[C@@H](O)[C@H](O[C@@H]3[C@@H](O)[C@H](N)C[C@H](N)[C@H]3O[C@H]3O[C@H](CN)[C@@H](O)[C@H](O)[C@H]3N)O[C@@H]2CO)[C@H](N)[C@@H](O)[C@@H]1O [Neomycin Sulfate] (concentration: 25 µM)
- mean cell size [1]: 0.935 ± 0.018
- cell count [2]: 0.944 ± 0.038
